About 83,000 compounds went through this panel and 20% of them were active in at least one assay; those are over-represented in the sample as a whole.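 Plates (96-well) were seeded with cells, treated with compound at one concentration, and incubated for 48 hours before percent growth was determined.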 Unmarked numbers belong to inactive results. The source made the active and inactive calls. Rule for the calls: active = growth percent below 10; inactive = the rest.
Experiments:
Experiment in all cases: NCI-60 one-dose screen, 48 h (100 = growth as untreated, 0 = no growth, -100 = all killed)
Settings in all cases: 10 µM unless noted
NCI-H23 lung = tested on: NCI-H23 lung
NCI-H226 lung = tested on: NCI-H226 lung
NCI-H322M lung = tested on: NCI-H322M lung
HOP-62 NSCLC = tested on: HOP-62 NSCLC
NCI-H460 lung = tested on: NCI-H460 lung
HOP-92 NSCLC = tested on: HOP-92 NSCLC
NCI-H522 lung = tested on: NCI-H522 lung
A549/ATCC NSCLC = tested on: A549/ATCC NSCLC
786-0 renal = tested on: 786-0 renal
COLO 205 colon = tested on: COLO 205 colon
DU-145 prostate = tested on: DU-145 prostate
K-562 leukemia = tested on: K-562 leukemia
MALME-3M melanoma = tested on: MALME-3M melanoma
MDA-MB-231 breast = tested on: MDA-MB-231 breast
RXF 393 renal = tested on: RXF 393 renal
SF-268 CNS = tested on: SF-268 CNS
SF-295 CNS = tested on: SF-295 CNS
SF-539 CNS = tested on: SF-539 CNS
UACC-257 melanoma = tested on: UACC-257 melanoma
M14 melanoma = tested on: M14 melanoma

| Structure (SMILES) | growth (NCI-H23 lung) [%] | growth (NCI-H226 lung) [%] | growth (NCI-H322M lung) [%] | growth (HOP-62 NSCLC) [%] | growth (NCI-H460 lung) [%] | growth (HOP-92 NSCLC) [%] | growth (NCI-H522 lung) [%] | growth (A549/ATCC NSCLC) [%] | growth (786-0 renal) [%] | growth (COLO 205 colon) [%] | growth (DU-145 prostate) [%] | growth (K-562 leukemia) [%] | growth (MALME-3M melanoma) | growth (MDA-MB-231 breast) [%] | growth (RXF 393 renal) [%] | growth (SF-268 CNS) | growth (SF-295 CNS) | growth (SF-539 CNS) [%] | growth (UACC-257 melanoma) [%] | growth (M14 melanoma) [%] |
| --- | --- | --- | --- | --- | --- | --- | --- | --- | --- | --- | --- | --- | --- | --- | --- | --- | --- | --- | --- | --- |
| COc1nc(Nc2cccc(C(F)(F)F)c2)nc(OC)n1 | 97.2 | 96.8 | 96.9 | 98.8 | 106 | 92.4 | 75 | 102 | 96.8 | 109 | 105 | 87 | 116% | 90.7 | 102 | 98.4% | 88.4% | 98 | 121 | 113 |
| CC(=O)CSc1ncnc2nc[nH]c12 | 106 | 92.1 | 115 | 84.8 | 98.4 | 69.6 | 72.8 | 87.3 | 91.7 | 97.6 | 94.3 | 82.9 | 93.4% | 87.5 | 89.9 | 105% | 99.7% | 94.8 | 78.3 | 59.2 |
| COc1ccc(C(=O)C(=O)c2ccccc2)cc1 | 94 | 91.9 | 93.8 | 102 | 104 | 90.7 | 97.2 | 104 | 103 | 112 | 113 | 111 | 101% | 101 | 92.9 | 105% | 96.6% | 117 | 111 | 106 |
| C[n+]1cc2cc3c(cc2c2ccccc21)OCO3 | 42.7 | 55.3 | 39 | 33.7 | 59.2 | 82 | 30.8 | 15.1 | 51.4 | 75.6 | 57.3 | 49.1 | -0.635% (active) | 90.1 | – | -0.333% (active) | 9.18% (active) | 38.8 | 69.5 | 81.4 |

— PubChem BioAssay (NCI)
